Only some compounds are listed: those with a hit (about 2.5% of all), similar ones and a draw of the others.
PKA-R2B activ: activators of human PKA-R2B complex; PKA-R2B holoenzyme dissociation, Cy5-IP20 fluorescence polarization; R2B truncated from residue 108, S112A mutant; 0% DMSO only, 100% 113 µM cGMP; 340,000 tested, 0.079% active; activation, % at 11.4 µM; P22694+P31323;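 active means activation above a cutoff set at the mean over all compounds plus 3 SD, cut at about 18% in these data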;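 further: higher means more holoenzyme dissociation and a rise in polarization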
ANO1 block: inhibitors of mouse TMEM16A calcium-activated chloride channel. normalized B-score (activity score, 25-100; higher = stronger inhibition) at 10 µM. Q8BHY3. 310,000 tested, 1.2% active. HEK293 TMEM16A/YFP iodide influx fluorescence, ionomycin;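 active means ratio plate-corrected score three or more library SD toward inhibition, starting fluorescence score within five deviations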;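 further: score derived from kinetic fluorescence span divided by baseline fluorescence per well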
CHT allo act: human CHT allosteric activation | 310,000 tested, 0.49% active | Q9GZV3 | AID 488977 | B-score at 10 µM | CHT-expressing cells, membrane potential dye, choline EC20; active compounds read high; LV-AA mutant CHT in HEK293 cells;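 active means initial fluorescence not abnormally high and integrated response B-score, plate-corrected, over 3 SD above library mean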
Target sequence (Q9GZV3 whole entry, looked up): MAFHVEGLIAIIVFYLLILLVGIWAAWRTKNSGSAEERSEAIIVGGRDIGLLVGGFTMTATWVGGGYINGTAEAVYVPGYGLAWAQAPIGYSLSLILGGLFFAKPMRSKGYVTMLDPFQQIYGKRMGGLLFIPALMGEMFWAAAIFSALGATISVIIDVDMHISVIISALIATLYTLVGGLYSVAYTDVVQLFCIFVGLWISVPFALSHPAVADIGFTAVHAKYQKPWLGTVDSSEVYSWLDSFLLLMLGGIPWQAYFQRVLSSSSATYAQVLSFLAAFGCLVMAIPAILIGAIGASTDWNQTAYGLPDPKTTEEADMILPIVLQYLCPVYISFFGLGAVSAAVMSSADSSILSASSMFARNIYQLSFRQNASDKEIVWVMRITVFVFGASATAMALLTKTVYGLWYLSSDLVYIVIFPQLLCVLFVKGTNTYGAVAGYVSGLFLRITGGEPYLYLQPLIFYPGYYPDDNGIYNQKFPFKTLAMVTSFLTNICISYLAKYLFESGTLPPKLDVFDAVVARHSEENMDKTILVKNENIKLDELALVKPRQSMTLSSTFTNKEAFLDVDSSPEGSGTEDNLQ
PKA-R1A activ: PKA-R1A complex activation; P00514+P68181; 340,000 tested, 0.083% active; PKA-R1A dissociation, Cy5-IP20 fluorescence polarization; scaled: DMSO 0%, 113 µM cGMP 100%; activation, % at 11.4 µM;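 active means percent activation above the mean of all tested compounds plus 3 SD, cut at about 19% in these data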;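 further: higher means more PKAc released from R1A so a rise in polarization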
CHT inh: inhibits the human high affinity choline transporter; CHT-expressing cells, membrane potential dye, choline response; active compounds read low; B-score at 10 µM; AID 488975; 310,000 tested, 0.86% active; Q9GZV3;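 active means B-score over 3 SD under the library average, and starting fluorescence ratio not unusually high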;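 further: choline stimulus applied at its EC90 after an EC20 pre-addition; B-score computed on integrated fluorescence ratio after choline addition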
ANO1 activ: activators or potentiators of mouse TMEM16A chloride channel; HEK293 TMEM16A/YFP-H148Q/I152L, iodide quench fluorescence; active compounds read low; B-score at 10 µM; Q8BHY3; 340,000 tested, 0.3% active;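 active means fluorescence-ratio B-score plate-corrected deviation score at least 3 library SD below zero, with starting fluorescence score within 5 deviations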;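 further: channel opened by trigger with iodide after compound preincubation; score built on the fluorescence ratio of max minus min over baseline; more negative score means more quench and so TMEM16A activation or potentiation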
CHT act confirm: confirmation of human choline transporter (CHT) activators | shares compounds with CHT allo act | CHT-expressing cells, membrane potential dye fluorescence (FDSS); % of choline EC20–EC90 response window; HEK293 expressing CHT LV-AA mutant; choline added at its EC20 | activation, % at 10 µM | 2,500 tested, 91% active | AID 504833;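 active means primary screen active, with duplicate mean activation above negative control mean plus 3 SD, cut at about 11% in these data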
HEK293 MP dye: activity in parental HEK293 cells lacking CHT; AID 623908; 2,500 tested, 62% active; membrane potential dye fluorescence (FDSS); measured after EC20 choline addition; shares compounds with CHT allo act; ratio readout change at 10 µM, hits read low;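 active means duplicate-averaged ratio beyond 3 SD from buffer wells, up or down, though filed actives are nearly all decreases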
R2B FP artifact: fluorescence polarization artifact in PKA-R2B activator counter-screen | activation, % at 11.4 µM | 270 tested, 6% active | shares compounds with PKA-R2B activ | FP artifact counterscreen; in the data active means activation above about 20%;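 further: Cy5 labelled IP20 peptide probe with compound but no PKA protein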
PKA-R2B confirm: PKA-R2B complex activation, confirmation. shares compounds with PKA-R2B activ. fluorescence polarization. activation, % at 11.4 µM. 270 tested, 9% active; in the data active means activation above about 19%
R1A FP artifact: fluorescence polarization artifact in PKA-R1A activator counter-screen | shares compounds with PKA-R1A activ | Cy5-IP20 peptide alone, fluorescence polarization artifact counterscreen | activation, % at 11.4 µM | 280 tested, 7% active;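 active means mean activation over triplicate runs exceeds the adjusted cutoff derived for the parent primary screen, cut at about 19% in these data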;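 further: no PKA protein present so any polarization rise reflects compound interference; 0% = tracer peptide mix alone and 100% = mix with added PKA catalytic subunit; higher means stronger polarization artifact and likely false positive in parent screen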
PKA-R1A act conf: PKA-R1A complex activation, confirmation. shares compounds with PKA-R1A activ. 280 tested, 9% active. Cy5-IP20 fluorescence polarization, PKA-R1A holoenzyme dissociation. activation, % at 11.4 µM;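 active means mean activation over replicate wells exceeds the adjusted hit threshold taken from the earlier primary screen, cut at about 20% in these data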;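 further: 0% = holoenzyme mix with DMSO only and 100% = cGMP-activated control wells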
Numbers without * were called inactive; i = inactive; · = no result given.

SMILES	PKA-R2B activ	ANO1 block	CHT allo act	PKA-R1A activ	CHT inh	ANO1 activ	CHT act confirm	HEK293 MP dye	others
O=P(Oc1ccccc1)(Oc1ccccc1)N1CCOCC1	-4	·	·	1	·	i	·	·
COc1ccc(C(O)(c2ccccc2)c2ccncc2)cc1 (stereo not drawn)	-4	·	·	6	·	i	·	·
CC1(C)CC[C@]2(C)CC[C@]3(C)C4C[C@@H]5OO[C@@]6(O5)C(CCCC6(C)C)[C@]4(C)CC[C@@]3(C)C2C1 (stereo partly drawn)	2	i	i	-1	i	i	·	·
CN1C2CCC1CC(OC(=O)c1ccc(Cl)cc1)C2 (stereo not drawn)	8	i	i	1	i	i	·	·
COc1ccc(C2C3C=CC(C3)C2C(=O)O)cc1 (stereo not drawn)	-8	·	·	6	·	·	·	·
O=C(COc1ccccc1Cl)N1CCCC(N2CCN(c3ccc(F)cc3)CC2)C1 (stereo not drawn)	-9	i	i	19*	i	i	·	·	R1A FP artifact=0;PKA-R1A act conf=2
CC1=C2CCC3C(CCC4=CC(=O)CCC43C)C2CC1 (stereo not drawn)	3	·	·	3	·	i	·	·
CCOc1cc(-c2nc3c(C)cccn3c2NCC2CCCO2)ccc1O (stereo not drawn)	4	i	6.4*	-14	i	i	56*	-34*
COC(=O)C1=C(c2ccc3ccccc3c2)C[C@@H]2CC[C@H]1N2C	9	·	·	1	·	i	·	·
CCC(CO)(C(=O)OC1C[N+]2(C)CCC1CC2)c1ccccc1 (stereo not drawn)	20*	i	i	-4	i	i	·	·	R2B FP artifact=3;PKA-R2B confirm=1
C[n+]1c(-c2ccccc2)cc(-c2ccc(Cl)cc2)cc1-c1ccccc1	-5	i	7.2*	1	i	i	30*	-29*
CN(C(=O)c1ccc(Cl)nc1)C1(c2ccccc2Cl)CCCCC1=O (stereo not drawn)	21*	i	i	0	i	i	·	·	R2B FP artifact=5;PKA-R2B confirm=3
O=[N+]([O-])c1ccc(N2CCCNCC2)c2ncccc12	3	i	9.3*	-4	i	i	48*	-89*
COc1cc(/C=C/c2nc3ccccc3c(=O)n2-c2ccccc2O)ccc1O	-8	i	i	-1	i	i	·	·
C[C@]12CCC3[C@@H](CCC4=CC(=O)CC[C@@]43CO)C1CCC2=O (stereo partly drawn)	2	i	i	-14	i	i	·	·
CCSC1=NN1c1cc(C)nc(N)n1	-10	i	i	9	i	i	·	·
Cc1ccc(-c2cc(-c3ccc(C)cc3)[n+](-c3ccc(C(=O)[O-])cc3)c(-c3ccc(C)cc3)c2)cc1	0	i	9.7*	-3	i	i	12*	-35*
Cc1c2cnn(CC(=O)N3CCC4(CC3)OCCO4)c(=O)c2c(C)n1Cc1ccc(F)cc1	1	i	i	-1	i	i	·	·
CN(C)C1CCc2[nH]c3c(F)cc(F)cc3c2C1 (stereo not drawn)	-3	·	·	5	·	·	·	·
CCN(CC)C1=NC(=[N+](CC)CC)c2ccccc21	-2	i	8.7*	4	i	i	64*	-56*
O=[N+]([O-])c1ccc(N2CCNCC2)cc1NCC1CCCO1 (stereo not drawn)	-13	i	9*	-13	i	i	56*	-66*
C=C1[C@H]2CC[C@H]3[C@]4(C)C[C@H](O[C@@H]5OC(CO)[C@@H](OSOOO)[C@H](OS(=O)(=O)O)[C@H]5OC(=O)CC(C)C)C[C@@H](C(=O)O)[C@H]4CC[C@]3(C2)[C@H]1O (stereo partly drawn)	4	·	·	19*	·	i	·	·	R1A FP artifact=2;PKA-R1A act conf=0
COc1ccc(C(=O)OC2C[C@H]3CC[C@H](C2)N3C)cc1OC (stereo partly drawn)	-3	i	6.6*	2	i	i	40*	-32*
C[C@@H]1CN([C@H](C)CO)C(=O)CCCn2nncc2CO[C@@H]1CN(C)C(=O)Oc1cccc2ccccc12	6	·	·	2	·	·	·	·
CN1CCc2c([nH]c3ccccc23)C1	7	i	i	4	i	i	·	·
SMILES	PKA-R2B activ	ANO1 block	CHT allo act	PKA-R1A activ	CHT inh	ANO1 activ	CHT act confirm	HEK293 MP dye	others
CCOC(=O)c1ccc(-[n+]2c(-c3ccccc3)cc(-c3ccccc3)cc2-c2ccccc2)cc1	3	i	7.7*	-4	i	-14*	63*	i
Cn1cc(C=O)c2nccnc21	-8	·	·	-7	·	·	·	·
CC1=CP(=O)(Oc2ccc([N+](=O)[O-])cc2)CC1 (stereo not drawn)	-4	·	·	19*	·	·	·	·	R1A FP artifact=5;PKA-R1A act conf=3
CCCCCn1c(=O)c(C(=O)NCc2ccncc2)c(O)c2ccccc21	-6	25*	i	-8	i	i	31*	i
COc1ccc(NP2(=O)OCC(C)(N)CO2)cc1 (stereo not drawn)	6	·	·	20*	·	i	·	·	R1A FP artifact=-1;PKA-R1A act conf=-1
CN1CCN(c2ncnc3c2cnn3C)CC1	·	i	i	·	i	i	52*	-59*
CN(C)C(=O)Nc1cccc(OC(=O)N(C)C)c1	-4	i	i	-4	i	i	·	·

Compound activity: PubChem, several laboratories
